Compounds with a hit are over-represented: about 15% of the library has one in this group of screens.
TDP1 cell noCPT = qHTS for Inhibitors of human tyrosyl-DNA phosphodiesterase 1 (TDP1): qHTS in cells in absence of CPT | DT40 Tdp1-/- hTDP1 cells, no CPT, ATP luminescence, 48 h | Potency, µM (doses to about 46.2 µM), for the others: top-dose activity change, negative = growth inhibition, hits mostly inhibitors | 420,000 compounds, 15% hits; further: nearly all actives have a fitted effect of over 55% in size
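Chicken DT40 Tdp1-/- cells complemented with human TDP1, screened without camptothecin (DMSO vehicle only), 400 cells/well. Compounds pin-transferred, cells incubated at 37 °C for at least 48 hr. Growth read as ATP-dependent luminescence (CellTiter-Glo, 30 min at RT).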
12-LOX inh = blocks human arachidonate 12S-lipoxygenase; AID 1671190; P18054; Potency, µM (titrated, usually from 108 µM), without a hit: at the highest dose activity change, negative = inhibition, hits mostly inhibitors; 580,000 compounds, 1.1% hits; purified 12hLO, xylenol orange hydroperoxide absorbance
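Hydroperoxide product was detected by ferrous iron/xylenol orange as the 573 to 405 nm absorbance ratio. Arachidonic acid at 40 uM (final) was turned over for 30 min at room temperature by 150 nM human 12hLO, pH 7.0 Hepes buffer, after 15 min compound preincubation.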
DT40 TDP1 CPT = growth inhibition of DT40 Tdp1-/-;hTDP1 cells with camptothecin (screen for TDP1 inhibitors). 420,000 compounds, 12% hits. chicken DT40 Tdp1-/-;hTDP1 cells + 20 nM CPT, ATP luminescence, 48 h. Potency, µM (series often up to 46.2 µM), for inactives: at the highest dose activity change, negative = growth inhibition, hits mostly inhibitors; further: nearly all actives have a fitted effect of over 55% in size
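Chicken DT40 Tdp1-/- cells complemented with human TDP1, 400 cells/well, exposed to compounds plus 20 nM camptothecin for at least 48 h at 37 C; viability read as ATP content by CellTiter-Glo luminescence.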
RORg inh = inhibitors of mouse ROR gamma transcriptional activity. 310,000 compounds, 5.4% hits. AID 2551. Potency, µM (series often up to 53.6 µM), for the others: at the highest dose activity change, negative = inhibition, hits mostly inhibitors. Drosophila S2 Gal4-RORgamma UAS-luciferase reporter, 20 h; further: nearly all actives have a fitted effect of over 60% in size
Target sequence (P51450 whole entry, looked up, the tested form may be a part): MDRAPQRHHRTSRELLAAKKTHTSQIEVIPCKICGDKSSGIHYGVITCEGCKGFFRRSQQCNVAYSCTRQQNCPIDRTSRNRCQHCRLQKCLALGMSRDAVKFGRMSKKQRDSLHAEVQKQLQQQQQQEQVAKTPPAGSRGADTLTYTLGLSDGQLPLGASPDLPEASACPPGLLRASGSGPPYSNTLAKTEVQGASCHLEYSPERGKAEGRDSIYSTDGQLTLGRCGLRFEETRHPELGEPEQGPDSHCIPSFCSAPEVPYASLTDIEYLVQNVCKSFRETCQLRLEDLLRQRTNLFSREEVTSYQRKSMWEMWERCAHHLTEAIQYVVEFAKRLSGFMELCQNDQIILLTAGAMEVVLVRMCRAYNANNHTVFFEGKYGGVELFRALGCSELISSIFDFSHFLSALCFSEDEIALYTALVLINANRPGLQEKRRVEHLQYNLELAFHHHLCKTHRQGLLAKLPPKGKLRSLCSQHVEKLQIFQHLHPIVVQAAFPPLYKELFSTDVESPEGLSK
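Stably transfected Drosophila Schneider cells are the test system, with ROR gamma fused to Gal4 and luciferase under UAS control; luminescence is read after 20 hr of 700 uM copper sulfate induction at ambient temperature.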
VP16 counter = counter-screen for ROR gamma inhibitors: Gal4-VP16 reporter; Drosophila S2 Gal4-VP16 UAS-luciferase, luminescence, 20 h; Potency, µM (series often up to 53.6 µM), without a hit: top-dose activity, negative = inhibition, usual class: inhibitors; 310,000 compounds, 3.5% hits; AID 2546;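 further: Gal4-VP16 expression switched on by copper sulfate through the metallothionein promoter; nearly all actives have a fitted effect of over 50% in size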
ELG1 DNA repair = blocks ELG1-dependent DNA repair in HEK293T cells; AID 504467; Potency, µM (top dose mostly 46.1 µM), inactives show at the highest dose activity change, negative = inhibition, hits mostly inhibitors; HEK293T ELG1-luciferase reporter, luminescence, 16 h; DNA damage induced by 5-fluorouridine; 330,000 compounds, 2.3% hits; further: nearly all actives have a fitted effect of over 55% in size
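DMSO vehicle served as the neutral condition. Each well held 2,000 cells given 5-fluorouridine plus compound; after 16 hr at 37 °C/5% CO2, ONE-Glo was added and luciferase measured 30 min later.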
An asterisk follows results filed as active; u = inconclusive; x = not tested or not shown; ! = not active in a repeat; [ ] = another dose, or the depositor's remark. The call rests on the fitted dose curve; in most records, active means well fitted curve in the direction sought with a large enough effect; inconclusive means small, poorly fitted or top-dose-only effect, or another doubt; inactive means no such curve, though single readings can be large; an effect the other way counts as inactive or inconclusive. On the % scale 0 is the no-effect control and ±100 the full control effect; potency means the concentration at half of the fitted maximal effect.

SMILES	TDP1 cell noCPT	12-LOX inh	DT40 TDP1 CPT	RORg inh	VP16 counter	ELG1 DNA repair
CC(C)CNS(=O)(=O)c1ccccc1C(=O)N1CCCCC1	-6%	u	-17%	43%	3%	u
CCn1cc(S(=O)(=O)c2ccc(OC)cc2)c(=O)c2cc(OC)ccc21	7%	22%	-3%	-17%	u	11%
CCOC(=O)c1cnc(SCc2nc(-c3ccccc3Cl)oc2C)nc1N	x	13%	x	x	x	x
COc1ccc([N+](=O)[O-])cc1NC(=O)CC(c1ccccc1)c1ccccc1	u	-8%	u	0%	-5%	u
Cn1c(-c2ccc(F)cc2)cnc1NCc1cc2c(cc1[N+](=O)[O-])OCO2	23µM*	u	u	8%	-11%	u
COc1ccccc1NC(=O)CN1CCN(CC(=O)Nc2ccc(Cl)c(C(F)(F)F)c2)CC1	13µM*	0%	15µM*	u	u	18µM*
O=C(OCC1OC(n2ncc(=O)[nH]c2=O)C(OC(=O)c2ccccc2)C1OC(=O)c1ccccc1)c1ccccc1 (centres undefined)	u	-10%	16µM*	20%	-3%	-1%
COC(=O)C(c1ccccc1)(c1cn(C)c2ccccc12)C(Nc1ccccc1)c1cccc(Br)c1 (centres undefined)	x	3%	x	x	x	x
COc1ccc([C@@H]2Sc3cc(OC)ccc3N(CCN(C(C)C)C(C)C)C(=O)[C@H]2OC(C)=O)cc1	u	-27%	21µM*	41%	-13%	10%
Cc1nc(C)c(-c2ccc(SCC(=O)Nc3cccc(C)c3C)nn2)s1	21µM*	0%	16µM*	x	x	x
Cc1cc2nc(N3CCN(C(=O)c4ccco4)CC3)sc2cc1C	21µM*	-28%	u	x	x	u
Nc1nc2ccccc2n1CCOc1ccc(F)cc1	23µM*	9%	u	-27%	-5%	-25%
COc1ccc(-n2nc([N+](=O)[O-])c(=NCc3cccnc3)n2O)cc1	u	-13%	16µM*	16%[10 µM]	11%	u
C=CCc1ccccc1OCC(=O)N/N=C/c1ccc(OC(C)=O)cc1OC(C)=O	6.5µM*	0%	5.8µM*	7.1µM*	u	u
COc1ccc2nc(C[C@@H]3C[C@@H](C(C)C)[C@H](CN)C=C3C)[nH]c2c1	x	25%[176 µM]	x	x	x	x
Cc1c(Cl)cccc1NC(=O)Nc1nnc(N2CCCCCC2)s1	-16%	-19%	-12%	x	x	x
COc1ccccc1-n1c(SCC(=O)Nc2ccccc2C)nc(O)cc1=O	9%	-16%	0%	-9%	-1%	4%
CCn1c(C)nc2cc(C(=O)N/N=C/c3cccc(OC)c3O)ccc21	u	u	u	0.32µM*	0.71µM*	u
COc1nc2c(cc1CNC(=O)CSC)C(=O)N(CCc1ccccn1)C2	x	7%	x	x	x	x
CNC(=O)[C@@H]1CN(S(=O)(=O)c2cc(F)ccc2F)C[C@H]1COC	x	29%	x	x	x	x
O=C(NC1(C(F)(F)F)C(=O)Nc2c1c(=O)[nH]c(=O)n2-c1ccccc1)c1cccs1 (centres undefined)	x	-8%	x	x	x	x
Cc1ccccc1OCC(=O)Nc1ccc2c(c1)n(C)c(=O)n2C	15µM*	2%	u	-7%	-4%	2%
CN(C)c1nc(N)nc2c1ncn2C1OC(CO)CC1O (centres undefined)	u	3%	u	x	x	x
CCOc1ccc2nc(N(Cc3cccnc3)C(=O)C3CCCCC3)sc2c1	-24%	-3%	u	x	x	x
COc1ccc(/C=C2\SC(=S)N(CCCC(=O)Nc3ccc(O)cc3)C2=O)cc1	u	3%	u	1.4µM*	1µM*	u
SMILES	TDP1 cell noCPT	12-LOX inh	DT40 TDP1 CPT	RORg inh	VP16 counter	ELG1 DNA repair
CCCNC(=O)COC(=O)c1ccccc1C(=O)c1ccc(Cl)c([N+](=O)[O-])c1	10µM*	0%	u	-25%	-28%	u
O=C(c1ccc(F)cc1)N1c2nc(-c3ccco3)nn2C2(CCCCC2)[C@@H]2CCCC[C@@H]21	23µM*	-6%	u	x	x	x
CCN(CC)c1ccc(NC(=O)c2cccnc2)cc1	u	-9%[57.4 µM]	u	26%	5%	x
COc1ccc(C(=O)c2ccc(Cl)cc2)c2ccccc12	u	12%	u	-2%	6%	-29%
COc1ccc2[nH]c3c(c2c1)CCNC31CCN(C(=O)CN2CCCC2=O)CC1	x	28%	x	x	x	x
CCOc1ccccc1NC(=O)Cn1cnc2onc(-c3ccc(F)cc3)c2c1=O	u	-15%	u	x	x	x
CCCCC(CC)CNC(=O)CCC(=O)NC1CCCCCCCCCCC1 (centres undefined)	x	-46%	x	x	x	x
CC1(C)CCCC(C)(C#CCN2CCN(C(c3ccccc3)c3ccccc3)CC2)O1 (centres undefined)	x	10µM*	x	x	x	x
Cc1cc(Br)ccc1NC(=O)CSc1nc2cc([N+](=O)[O-])ccc2o1	x	18µM*	x	x	x	x
COc1ccc(C(=O)Nc2ccc(NS(=O)(=O)c3ccccc3)cc2)cc1OC	u	0%	u	15%	2%	18µM*
Cc1ccc(-c2nc3ccc(Cl)cn3c2Nc2ccc3c(c2)OCCO3)s1	u	-16%	18µM*	x	x	x
COc1ccc(-c2nc3ccccn3c2C=O)cc1	-28%	22%	-29%	-24%	-1%	u
CCc1ccc(CN(C)Cc2nc(COc3ccccc3)no2)nc1	-9%	14%	4%	13µM*	6%	8%
C=CCn1c(SCCOc2ccc(OC)cc2)nnc1C(C)NC(=O)c1ccc(OC)cc1 (centres undefined)	-19%	23%	u	24%	7%	-2%
CCOC(=O)c1ccc(N2C(=O)Cc3ccccc3C2=O)cc1	u	1%	u	0%	0%	0%
COc1ccccc1-c1nc(C(N)=O)c2[nH]c(=O)n(-c3cccc(C)c3)c2n1	u	-2%	u	-9%	5%	u
Cc1ccc(C)c(Sc2ccc(NC(=O)C3CCC(C(C)(C)C)CC3)cc2)c1 (centres undefined)	x	9%	x	x	x	x
Cc1c(C#N)c(NC(=O)CSc2nnnn2CC2CCCO2)n(C2CCCC2)c1C (centres undefined)	x	-2%	x	x	x	x
Cc1nc(-c2cccc(N3CC(C(=O)NCc4ccccc4C)CC3=O)c2)no1 (centres undefined)	x	29%	x	x	x	x
COc1ccc(OC)c(S(=O)(=O)N(C)CC(=O)N2CCN(c3cccc(Cl)c3)CC2)c1	18µM*	0%	u	5%	-8%	u
CCCc1c(-c2ccc(Cl)cc2)ncn1Cc1cccc(-c2ccccc2)c1	3.3µM*	5µM*	5.2µM*	x	x	x

Bioassay records deposited in PubChem BioAssay by National Center for Advancing Translational Sciences (NCATS).
